Sampled rows, rich in hits. Any-hit rate of the full collection: about 3.4%.
PP5 primary: blocks human protein phosphatase 5 activity; inhibition, % at 6.7 µM; 320,000 tested, 0.18% active; P53041; purified PP5c, OMFP substrate fluorescence; AID 1987;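 active = inhibition above the campaign's mean inhibition across all tested compounds plus 3 SD, cut at about 9.5% in these data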;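 note: 0% = DMSO only and 100% = 100 µM cantharidin control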
PAFAH2 FP inh: PAFAH2 (human) inhibition; 340,000 tested, 0.99% active; AID 492956; inhibition, % at 3.39 µM; recombinant PAFAH2, FP-rhodamine activity probe, fluorescence polarization; Q99487;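 active = inhibition above the mean over all tested compounds plus 3 SD, cut at about 30% in these data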;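 note: inhibitors block probe labeling of enzyme so polarization drops; 0% = enzyme with DMSO and 100% = wells lacking PAFAH2 protein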
PAFAH1B2 inh: blocks human PAF acetylhydrolase 1b catalytic subunit 2; P68402; recombinant PAFAH1B2, FP-rhodamine activity probe, fluorescence polarization; inhibition, % at 3.39 µM; 340,000 tested, 1.2% active; AID 492953;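 active = inhibition above the mean of all tested compounds plus 3 SD, cut at about 24% in these data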;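 note: 0% = enzyme with DMSO and 100% = wells lacking PAFAH1B2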
Target sequence (P68402 whole entry, looked up): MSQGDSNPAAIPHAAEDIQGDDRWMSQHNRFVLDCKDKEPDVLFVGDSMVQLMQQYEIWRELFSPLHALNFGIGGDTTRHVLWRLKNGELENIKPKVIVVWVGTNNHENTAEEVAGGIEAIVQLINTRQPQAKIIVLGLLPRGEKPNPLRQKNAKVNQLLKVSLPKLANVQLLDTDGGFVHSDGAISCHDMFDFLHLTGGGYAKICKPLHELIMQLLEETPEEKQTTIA
PAFAH1B3 inh: blocks human PAF acetylhydrolase 1B catalytic subunit 3 | Q15102 | recombinant PAFAH1B3, FP-rhodamine probe, fluorescence polarization | inhibition, % at 3.39 µM | 340,000 tested, 0.28% active | AID 492972;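 active = inhibition above the screen-wide average of all tested compounds plus 3 SD, cut at about 25% in these data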;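 note: 0% = enzyme with DMSO only and 100% = wells lacking PAFAH1B3 protein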
PP1 counter: blocks human PP1-alpha phosphatase, a PP5 counter-screen. inhibition, % at 6.7 µM. P62136. 320,000 tested, 0.9% active. purified PP1alpha, OMFP fluorescence;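 active = inhibition above the mean inhibition of all tested compounds plus 3 SD, computed separately for each screening campaign, cut at about 15% in these data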
Target sequence (P62136 whole entry, looked up): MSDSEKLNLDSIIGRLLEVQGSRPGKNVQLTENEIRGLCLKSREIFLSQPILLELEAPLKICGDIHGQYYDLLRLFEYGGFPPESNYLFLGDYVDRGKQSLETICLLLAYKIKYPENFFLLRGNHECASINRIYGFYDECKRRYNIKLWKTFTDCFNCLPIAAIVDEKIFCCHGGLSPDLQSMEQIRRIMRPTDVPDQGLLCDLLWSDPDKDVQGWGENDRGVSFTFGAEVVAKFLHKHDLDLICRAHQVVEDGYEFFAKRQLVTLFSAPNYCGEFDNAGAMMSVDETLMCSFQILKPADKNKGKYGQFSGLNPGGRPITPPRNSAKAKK
pPAFAH FP inh: pPAFAH (human) enzyme inhibition. recombinant pPAFAH, FP-rhodamine probe fluorescence polarization. AID 463082. 330,000 tested, 1.5% active. inhibition, % at 3.39 µM;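 active = inhibition above the mean inhibition across the screen plus 3 SD, cut at about 25% in these data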;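 note: inhibitors block binding of the rhodamine activity-based probe so polarization drops; 0% = enzyme with DMSO and 100% = wells lacking pPAFAH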
PAFAH2 FP conf: PAFAH2 (human) inhibition, confirmed | inhibition, % at 3.39 µM | recombinant PAFAH2, FP-rhodamine activity probe, fluorescence polarization | 2,300 tested, 65% active | shares compounds with PAFAH2 FP inh | AID 493030;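 active = mean inhibition over three repeats above a set limit taken from the earlier primary screen, cut at about 30% in these data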;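 note: inhibitor blocks binding of rhodamine activity probe so polarization falls; 0% = enzyme with DMSO and 100% = wells lacking PAFAH2 protein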
* = called active by the depositor; x = no result given.

SMILES	PP5 primary	PAFAH2 FP inh	PAFAH1B2 inh	PAFAH1B3 inh	PP1 counter	pPAFAH FP inh	PAFAH2 FP conf
Cc1ccc(NC(=O)COC(=O)c2cccc(C)c2[N+](=O)[O-])cc1S(=O)(=O)N1CCCCC1	x	26	-18	-14	x	-10	x
Cc1cc(C2C(C#N)=C(N)OC3=C2C(=O)CCC3)c(C)s1 (stereo unspecified)	-1	-30	5	11	4	2	x
Cc1cccc(SCc2noc(C(=O)NCC3CCCO3)c2C(=O)O)c1 (stereo unspecified)	1	11	0	9	-5	5	x
CCCCN1C(=O)/C(=C/C=C2\Oc3ccccc3N2CC)SC1=S	x	-37	-41	-68	x	x	x
O=C(Nc1cccc([N+](=O)[O-])c1)c1ccc2snnc2c1	2	-28	-11	-2	3	3	x
Cc1ccn2c(=O)c(NC(=O)c3ccc(Br)o3)c(C)nc2c1	0	4	-2	2	6	6	x
Cc1noc(C)c1S(=O)(=O)N(C)C[C@H]1Oc2c(NS(=O)(=O)c3cn(C)cn3)cccc2C(=O)N([C@H](C)CO)C[C@@H]1C	x	1	-2	5	x	7	x
COc1cc2nc(CCc3ccccc3)oc(=O)c2cc1OC	1	36*	13	3	-2	6	22
Cc1cc(C)nc(NS(=O)(=O)c2ccc(NC(=O)CCC(=O)O)cc2)n1	-2	4	7	4	-1	-2	x
COc1cc(C(=O)Nc2ccc(S(=O)(=O)N3CCCCC3)cc2)ccc1OCC(=O)N1CCOCC1	x	2	-2	8	x	x	x
O=C(Nc1ncccn1)c1ccc([N+](=O)[O-])o1	-1	78*	8	8	-2	9	67*
COc1ccc(-n2c(O)c(/C=N/NS(=O)(=O)c3ccc(C)cc3)c3ccccc3c2=O)cc1OC	1	-51	-21	-43	1	-4	x
COc1cc(CN2CCNC(=O)C2CC(=O)N2CCc3ccccc3C2)cc(OC)c1 (stereo unspecified)	4	1	4	-1	7	0	x
COc1ccc(C(=O)OCC(=O)Nc2c(C)cccc2C)cc1	0	67*	0	2	0	8	60*
O=C(COC(=O)C1CC2C=CC1C2)Nc1cccc(S(=O)(=O)N2CCCCC2)c1 (stereo unspecified)	1	53*	6	-2	3	7	41*
COc1cc(C(=O)OCC(=O)Nc2cc(C)on2)cc(OC)c1OC	3	1	3	3	4	-2	x
O=C1NC(=S)NC1(c1ccccc1)c1ccccc1	x	4	7	3	x	x	x
O=C1Nc2ccc(F)cc2C12Nc1ccccc1-c1nnc(SCc3ccccc3F)nc1O2 (stereo unspecified)	2	35*	9	6	2	5	15
O=C(COC(=O)c1ccc(O)cc1)Nc1ncc(Cl)cc1Cl	-1	38*	2	-1	-1	8	29
CCCCCCSc1ccc([C@@H]2[C@H]3C(=O)N(CC)C(=O)[C@H]3[C@]3(C(=O)OC)CCCCN23)cc1OC	x	-3	4	-8	x	14	x
COc1ccc(C(=O)ON=C2CCN(C)CC2)cc1	2	75*	5	1	-4	3	63*
O=C(COC(=O)c1cc(Br)ccc1Cl)NC1CCCC1	1	34*	0	-1	-6	16	30*
COc1cc(/C=C/C(=O)OCC(=O)N2CCC(C)CC2)ccc1O	1	56*	3	1	-5	5	45*
O=C(COC(=O)c1ccc2c(c1)OCCO2)NC1CCCCC1	3	87*	-2	-3	0	8	77*
CCN(CC)S(=O)(=O)c1ccc(NC(=O)COC(=O)CNC(=O)C2CCCCC2)cc1	x	13	4	8	x	x	x
SMILES	PP5 primary	PAFAH2 FP inh	PAFAH1B2 inh	PAFAH1B3 inh	PP1 counter	pPAFAH FP inh	PAFAH2 FP conf
Cc1nn(Cc2ccc(F)cc2)c(C)c1NC(=O)c1cc(-c2ccc3c(c2)OCO3)on1	-1	-9	-4	-7	-2	-3	x
Cc1cc(C(=O)OCC(=O)Nc2cc(S(=O)(=O)N3CCOCC3)ccc2Cl)c(C)o1	1	35*	0	9	-1	8	31*
CC(=O)NCc1ccc(C(=O)COC(=O)COc2ccccc2)s1	1	1	-2	10	1	15	x
O=C(CN1CCN(C(=O)C2CCN(C(=O)/C=C/c3ccccc3)CC2)CC1)Nc1ccccc1Cl	x	9	2	8	x	x	x
Clc1ccc(C2Nc3cccc4cccc(c34)N2)cc1	0	-3	12	13	8	16	x
Cc1cc(-c2ccccc2)nc(N/N=C/c2ccc(O)cc2O)n1	1	7	9	13	6	20	x
CC1CC1C(=O)OCC(=O)Nc1cccc(S(=O)(=O)NC2=NCCCCC2)c1 (stereo unspecified)	1	34*	4	6	-2	5	20
CCC(=O)Nc1ccc(C(=O)n2ccc(C)n2)cc1	1	59*	5	9	-2	-9	61*
Cc1nc(S/C(=C/c2ccc(-c3cccc(Cl)c3)o2)C(=O)O)n[nH]1	0	46*	21	6	5	6	32*
O=C(COC(=O)CNC(=O)c1ccccc1F)Nc1ccc2[nH]c(=O)[nH]c2c1	0	-9	1	5	-1	1	x
O=C(COC(=O)c1ccc2c(c1)OCO2)Nc1ncc(Cl)cc1Cl	3	40*	4	2	6	10	37*
O=C(COC(=O)/C=C/c1ccc(OC(F)F)cc1)NC1CCCCCC1	x	75*	4	6	x	21	70*
COc1ccc(C(NC(=O)/C=C\c2ccco2)c2ccc(OC)c(OC)c2)cc1 (stereo unspecified)	0	1	3	2	1	5	x
Cc1cc(C)n(C(=O)c2ccc(NC(=O)C3CC3)cc2)n1	1	2	4	2	-2	9	x
CCN(CC)S(=O)(=O)c1cc(C(=O)OCC(=O)NC(=O)c2cccn2C)ccc1C	-1	62*	6	-4	4	18	50*
Cc1ccccc1S(=O)(=O)/N=C(/Nc1nc2ccccc2s1)c1ccccc1	x	36*	-1	4	x	2	30*
O=C(COC(=O)c1cccc(-n2cnnn2)c1)Nc1c(Cl)cccc1C(F)(F)F	3	42*	3	-2	-4	-5	22
CCC1(c2ccc(F)cc2)NC(=O)N(CC(=O)Nc2cc(S(=O)(=O)N(C)C)ccc2Cl)C1=O (stereo unspecified)	-2	2	8	8	-3	7	x
O=C(COC(=O)c1ccc(Cl)c(S(=O)(=O)N2CCCC2)c1)NC1CCCC1	-2	41*	1	9	0	20	29

Bioassay records deposited in PubChem by The Scripps Research Institute Molecular Screening Center.
